Five compounds from PubChem BioAssay can be followed below.

Active and inactive are the calls of the source.

A short description of assay [1]: binders of probe aFSTL3 on microarray, primary screen, stem cell growth factor project, biochemical, small-molecule microarray, fluorescence 635/667 (AID 1064).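 Further: measures binding of the biotinylated anti-FSTL3 antibody to printed compounds.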 Particulars: higher = more signal.
The nature of assay [2]: binders from COS7 lysate, DM2A8 probe, primary screen, torsin A project, cell lysate, small-molecule microarray, fluorescence 635/667 (AID 1065). Particulars: higher = more signal, COS7 lysate expressing mutant human TOR1A.
The nature of assay [3]: binders of probe aFGF2 on microarray, primary screen, stem cell growth factor project, biochemical, small-molecule microarray, fluorescence 635/667 (AID 1067).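 Further: measures binding of biotinylated aFGF2 protein to printed compounds on slides; z-score merges feature fluorescence and signal-to-noise across triplicate slides.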 Particulars: higher = more signal.
Assay [4] in a line: binders of probe aFGF10 on microarray, primary screen, stem cell growth factor project, biochemical, small-molecule microarray, fluorescence 635/667 (AID 1071).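 Further: score merges 667 nm spot intensity and signal to noise from triplicate slides.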 Particulars: higher = more signal.
In assay [5] the target is Neurogenic locus notch homolog protein 2 (Homo sapiens) (UniProt Q04721). The experiment in a line: Notch2 binders on small-molecule microarrays, primary screen, biochemical, small-molecule microarray, 635 nm fluorescence, stem cell growth factors (AID 1073). Particulars: Notch2 binding, higher = more signal.
Sequence of Neurogenic locus notch homolog protein 2 (Homo sapiens) (Q04721 whole entry, looked up, canonical isoform): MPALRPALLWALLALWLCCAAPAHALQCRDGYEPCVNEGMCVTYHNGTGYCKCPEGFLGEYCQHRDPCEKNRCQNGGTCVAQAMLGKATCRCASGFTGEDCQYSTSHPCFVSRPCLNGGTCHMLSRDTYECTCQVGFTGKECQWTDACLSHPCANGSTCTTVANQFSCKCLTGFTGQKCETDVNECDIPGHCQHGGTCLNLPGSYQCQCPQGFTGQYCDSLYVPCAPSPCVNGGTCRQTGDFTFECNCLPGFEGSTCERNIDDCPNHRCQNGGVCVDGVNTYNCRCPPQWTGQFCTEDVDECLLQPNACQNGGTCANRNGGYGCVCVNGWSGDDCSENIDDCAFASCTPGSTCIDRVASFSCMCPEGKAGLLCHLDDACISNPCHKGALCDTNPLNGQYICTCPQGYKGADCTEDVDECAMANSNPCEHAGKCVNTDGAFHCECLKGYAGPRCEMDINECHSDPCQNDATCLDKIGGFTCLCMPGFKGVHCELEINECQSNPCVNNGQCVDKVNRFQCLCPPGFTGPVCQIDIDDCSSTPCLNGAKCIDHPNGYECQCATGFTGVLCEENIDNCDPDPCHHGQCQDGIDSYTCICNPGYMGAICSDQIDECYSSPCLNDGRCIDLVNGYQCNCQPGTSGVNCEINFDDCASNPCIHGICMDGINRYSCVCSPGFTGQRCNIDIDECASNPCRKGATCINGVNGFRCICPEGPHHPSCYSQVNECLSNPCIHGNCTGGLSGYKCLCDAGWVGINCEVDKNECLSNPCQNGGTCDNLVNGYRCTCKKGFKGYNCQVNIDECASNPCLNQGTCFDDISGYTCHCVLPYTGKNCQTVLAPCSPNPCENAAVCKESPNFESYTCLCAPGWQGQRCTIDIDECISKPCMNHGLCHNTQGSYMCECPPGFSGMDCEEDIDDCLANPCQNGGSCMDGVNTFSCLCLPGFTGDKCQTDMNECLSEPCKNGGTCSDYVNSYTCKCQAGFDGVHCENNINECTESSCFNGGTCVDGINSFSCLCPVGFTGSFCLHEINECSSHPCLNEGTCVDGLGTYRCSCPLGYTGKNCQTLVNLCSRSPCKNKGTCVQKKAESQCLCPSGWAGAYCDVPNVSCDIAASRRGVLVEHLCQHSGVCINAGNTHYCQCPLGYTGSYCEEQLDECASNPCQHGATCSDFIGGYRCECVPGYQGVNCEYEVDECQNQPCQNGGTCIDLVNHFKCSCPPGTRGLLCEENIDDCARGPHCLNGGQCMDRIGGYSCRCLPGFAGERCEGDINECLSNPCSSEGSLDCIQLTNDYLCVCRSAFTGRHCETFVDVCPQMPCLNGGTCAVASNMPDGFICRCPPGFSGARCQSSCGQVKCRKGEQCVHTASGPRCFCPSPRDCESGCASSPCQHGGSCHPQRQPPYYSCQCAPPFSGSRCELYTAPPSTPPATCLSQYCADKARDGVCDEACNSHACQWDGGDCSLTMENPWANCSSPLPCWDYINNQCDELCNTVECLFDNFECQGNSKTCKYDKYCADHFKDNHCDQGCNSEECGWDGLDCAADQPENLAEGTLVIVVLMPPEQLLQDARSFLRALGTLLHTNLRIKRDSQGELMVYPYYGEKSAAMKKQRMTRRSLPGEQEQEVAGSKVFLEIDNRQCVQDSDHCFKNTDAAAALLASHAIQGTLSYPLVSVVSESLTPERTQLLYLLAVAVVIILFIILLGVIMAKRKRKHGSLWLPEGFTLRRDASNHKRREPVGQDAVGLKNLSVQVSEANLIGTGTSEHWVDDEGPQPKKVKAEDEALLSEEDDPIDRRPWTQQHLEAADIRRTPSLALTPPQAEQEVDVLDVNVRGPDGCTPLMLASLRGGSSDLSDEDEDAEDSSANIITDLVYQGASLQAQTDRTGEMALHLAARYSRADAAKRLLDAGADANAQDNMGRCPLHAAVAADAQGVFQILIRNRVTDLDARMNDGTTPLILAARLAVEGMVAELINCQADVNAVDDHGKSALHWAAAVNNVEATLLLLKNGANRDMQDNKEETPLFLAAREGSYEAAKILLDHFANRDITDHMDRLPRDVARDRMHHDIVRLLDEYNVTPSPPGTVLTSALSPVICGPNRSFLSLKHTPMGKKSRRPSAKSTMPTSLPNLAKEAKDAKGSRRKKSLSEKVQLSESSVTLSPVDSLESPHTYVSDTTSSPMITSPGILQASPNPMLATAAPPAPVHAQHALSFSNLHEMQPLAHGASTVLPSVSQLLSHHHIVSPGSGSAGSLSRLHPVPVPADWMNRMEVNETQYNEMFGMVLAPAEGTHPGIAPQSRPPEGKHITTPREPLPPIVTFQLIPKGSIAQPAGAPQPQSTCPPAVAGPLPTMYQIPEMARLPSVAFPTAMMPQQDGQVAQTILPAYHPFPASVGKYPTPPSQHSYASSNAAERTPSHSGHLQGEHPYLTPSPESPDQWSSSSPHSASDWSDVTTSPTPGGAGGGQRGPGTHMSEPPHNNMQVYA
The target in assay [6] is Pro-neuregulin-1, membrane-bound isoform (Homo sapiens) (UniProt Q02297). The experiment in a line: NRG1 binders on small-molecule microarrays, primary screen, psychiatric disease protein project, biochemical, small-molecule microarray, fluorescence 635/667 (AID 1075).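 Further: score combines 667 nm spot fluorescence with signal to noise.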 Particulars: NRG1 binding, 635 nm fluorescence, higher = more signal.
The test system of assay [7] is Neuregulin-1 EGF-like domain. The assay can be described thus: binders of neuregulin-1 EGF-like domain, primary screen, biochemical, small-molecule microarray, 635 nm fluorescence (AID 1081).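 Further: binding of the protein to compounds printed on small-molecule microarray slides.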 The following applies: small-molecule microarray binding, higher = more signal.
Assay [8] can be described thus: FRG1 promoter luciferase signal modulators, primary screen, FRG1 inhibition for FSHD, cell-based, C2C12 myotubes, firefly/Renilla luciferase, luminescence (AID 1084). Particulars: higher = more signal, called active from +8 up or from −8 down.
Assay [9] is described as follows: binders of probe aFST on microarray, primary screen, stem cell growth factor project, biochemical, small-molecule microarray, fluorescence 635/667 (AID 1086).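 Further: score merges 667 nm fluorescence with signal-to-noise of each printed compound spot.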 The following applies: higher = more signal.
Assay [10] in a line: binders of probe aHhip on microarray, primary screen, stem cell growth factor project, biochemical, small-molecule microarray, fluorescence 635/667 (AID 1087).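 Further: score merges spot fluorescence at 667nm with spot signal to noise ratio.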 Particulars: higher = more signal.
For assay [11], the system named is PRMT1 (protein arginine N-methyltransferase 1). The assay can be described thus: PRMT1 binders on small-molecule microarrays, primary screen, biochemical, small-molecule microarray, 635 nm fluorescence (AID 1088).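 Further: binding of Prmt1 protein to compounds spotted on small-molecule microarray slides.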 Particulars: small-molecule microarray binding, higher = more signal.
Assay [12] can be described thus: yeast growth modulation, basal conditions, primary screen, YJM789 clinical isolate, OD600, 24 h (AID 1089).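 Further: growth of clinical yeast isolate S. cerevisiae YJM 789 seeded 1000 cells per well; test concentration not given here.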 The following applies: S. cerevisiae YJM789 growth, higher = more signal, called active from +8 up or from −8 down.
Assay [13] is described as follows: fission yeast growth modulation, primary screen, strain 972, OD600, 24 h, no modulator (AID 1090).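 Further: basal condition with compound alone and no growth modifier present; test concentration not given here.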 The following applies: S. pombe 972 growth, higher = more signal, called active from +8 up or from −8 down.
Assay [14] in a line: S. cerevisiae growth modulation with rapamycin, primary screen, strain BY4716, OD600, 96 h (AID 1091). Further: test concentration not given here. Particulars: higher = more signal, called active from +8 up or from −8 down.
Assay [15] addresses Torsin-1A-interacting protein 2 (Homo sapiens) (UniProt Q8NFQ8). The assay can be described thus: LULL1 binders on small-molecule microarray, primary screen, cell lysate, human LULL1 lysate, 635/667 nm fluorescence (AID 1092).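 Further: probe is lysate of COS7 cells overexpressing human LULL1; score merges per-feature 667 nm fluorescence with signal-to-noise.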 Particulars: hLULL1 lysate binding, 635 nm fluorescence, higher = more signal.
Assay [16] in a line: E. coli growth modulation, two-sided OD650, primary screen, E. coli filamentation project, strain DRC41, 24 h (AID 1093).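 Further: MC1000 strain lacking acrAB efflux and sulA so SOS filamentation is blocked; test concentration not given here.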 Particulars: OD650, 24 h, higher = more signal, called active from +8 up or from −8 down.
Assay [17] in a line: small-molecule microarray binders of probe aLefty2, primary screen, biochemical, biotinylated probe, 635/667 nm fluorescence (AID 1094).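 Further: score merges spot fluorescence near 667 nm with spot signal-to-noise ratio.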 The following applies: higher = more signal.
Assay [18] concerns Noggin (protein binding on small-molecule microarray). The experiment in a line: Noggin binders on small-molecule microarray, primary screen, biochemical, 635/667 nm fluorescence (AID 1095).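 Further: score merges 667 nm feature fluorescence with signal to noise over triplicate slides.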 Particulars: 635 nm fluorescence, higher = more signal.
Assay [19] concerns the target Neurogenic locus notch homolog protein 3 (Homo sapiens) (UniProt Q9UM47). The experiment in a line: NOTCH3 binders on small-molecule microarray, primary screen, biochemical, 635/667 nm fluorescence (AID 1096). The following applies: NOTCH3 binding, 635 nm fluorescence, higher = more signal.
A short description of assay [20]: small-molecule microarray binders of probe aEGFR, primary screen, biochemical, biotinylated probe, 635/667 nm fluorescence (AID 1097).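 Further: probe is a biotinylated anti-EGFR antibody binding compounds printed on slides; score combines fluorescence near 667 nm and signal to noise of each spot.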 Particulars: higher = more signal.

Sequence of Neurogenic locus notch homolog protein 3 (Homo sapiens) (Q9UM47 whole entry, looked up): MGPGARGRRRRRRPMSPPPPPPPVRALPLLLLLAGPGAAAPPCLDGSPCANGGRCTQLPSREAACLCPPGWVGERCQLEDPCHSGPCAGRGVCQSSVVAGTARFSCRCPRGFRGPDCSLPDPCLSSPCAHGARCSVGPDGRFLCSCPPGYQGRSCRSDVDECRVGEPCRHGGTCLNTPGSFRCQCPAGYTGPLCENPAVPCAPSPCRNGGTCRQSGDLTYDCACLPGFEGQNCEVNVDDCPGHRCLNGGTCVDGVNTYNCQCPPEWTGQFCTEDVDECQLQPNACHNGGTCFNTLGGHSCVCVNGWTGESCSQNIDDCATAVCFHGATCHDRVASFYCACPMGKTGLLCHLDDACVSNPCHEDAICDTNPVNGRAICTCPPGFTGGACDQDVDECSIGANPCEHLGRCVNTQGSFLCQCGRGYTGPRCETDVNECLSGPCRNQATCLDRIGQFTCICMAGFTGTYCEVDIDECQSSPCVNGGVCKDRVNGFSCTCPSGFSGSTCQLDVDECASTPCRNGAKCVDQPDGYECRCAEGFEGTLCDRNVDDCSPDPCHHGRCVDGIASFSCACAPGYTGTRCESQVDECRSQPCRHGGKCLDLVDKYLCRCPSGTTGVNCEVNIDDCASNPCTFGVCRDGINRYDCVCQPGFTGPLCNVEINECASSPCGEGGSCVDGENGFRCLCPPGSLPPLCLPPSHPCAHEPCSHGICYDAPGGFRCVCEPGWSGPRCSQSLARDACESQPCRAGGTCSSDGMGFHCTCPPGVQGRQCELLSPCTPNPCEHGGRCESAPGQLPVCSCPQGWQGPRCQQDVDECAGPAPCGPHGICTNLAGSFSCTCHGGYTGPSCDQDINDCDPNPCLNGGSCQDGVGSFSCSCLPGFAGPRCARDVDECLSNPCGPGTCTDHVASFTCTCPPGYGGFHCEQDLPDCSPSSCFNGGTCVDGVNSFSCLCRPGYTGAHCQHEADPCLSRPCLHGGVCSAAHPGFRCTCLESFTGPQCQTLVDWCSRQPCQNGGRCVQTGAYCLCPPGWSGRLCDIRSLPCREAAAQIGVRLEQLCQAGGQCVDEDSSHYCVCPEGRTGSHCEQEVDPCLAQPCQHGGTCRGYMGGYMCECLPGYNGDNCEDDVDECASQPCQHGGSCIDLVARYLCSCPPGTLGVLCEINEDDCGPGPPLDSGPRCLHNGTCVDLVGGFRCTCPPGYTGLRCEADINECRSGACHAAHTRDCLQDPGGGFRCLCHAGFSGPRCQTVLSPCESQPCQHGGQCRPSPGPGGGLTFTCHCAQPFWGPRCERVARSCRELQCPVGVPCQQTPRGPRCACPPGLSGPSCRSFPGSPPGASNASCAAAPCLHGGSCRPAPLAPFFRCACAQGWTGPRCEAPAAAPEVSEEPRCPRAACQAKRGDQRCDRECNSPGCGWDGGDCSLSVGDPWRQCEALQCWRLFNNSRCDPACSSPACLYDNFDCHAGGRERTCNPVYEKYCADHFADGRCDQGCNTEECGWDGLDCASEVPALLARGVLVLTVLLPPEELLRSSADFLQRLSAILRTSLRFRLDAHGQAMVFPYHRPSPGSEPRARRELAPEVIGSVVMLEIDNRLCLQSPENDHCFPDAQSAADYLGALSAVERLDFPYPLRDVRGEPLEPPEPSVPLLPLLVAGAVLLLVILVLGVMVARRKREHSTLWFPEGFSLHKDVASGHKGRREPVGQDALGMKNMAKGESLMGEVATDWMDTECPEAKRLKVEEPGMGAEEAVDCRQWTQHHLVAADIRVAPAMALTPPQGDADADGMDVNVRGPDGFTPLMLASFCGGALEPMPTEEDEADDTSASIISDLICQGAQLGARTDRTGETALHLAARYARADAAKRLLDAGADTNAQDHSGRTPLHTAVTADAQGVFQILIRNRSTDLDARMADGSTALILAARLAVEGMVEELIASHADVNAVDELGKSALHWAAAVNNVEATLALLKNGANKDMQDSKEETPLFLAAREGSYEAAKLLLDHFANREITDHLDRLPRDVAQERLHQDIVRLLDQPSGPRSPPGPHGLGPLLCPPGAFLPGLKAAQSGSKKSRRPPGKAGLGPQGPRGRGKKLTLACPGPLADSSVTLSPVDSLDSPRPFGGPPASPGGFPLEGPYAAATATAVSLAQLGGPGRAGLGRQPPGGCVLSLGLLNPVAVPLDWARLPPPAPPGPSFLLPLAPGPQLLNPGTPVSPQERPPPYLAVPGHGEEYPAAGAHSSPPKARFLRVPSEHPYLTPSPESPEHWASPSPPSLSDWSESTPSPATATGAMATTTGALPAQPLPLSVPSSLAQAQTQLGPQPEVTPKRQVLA

Consider `C=C(C1=CCN(S(=O)(=O)c2ccc(C)cc2)C1)[C@@H](OC(C)=O)[C@@H]1CCCN1S(=O)(=O)c1ccccc1[N+](=O)[O-]`, for which the composite z-score in [1] was -0.0883; in assay [2], -0.189; in assay [3] it was -0.05; in [4], 0.487; in [5] it was -0.574; in assay [6], -0.158. Besides, the composite z-score in [7] is 0.406; in assay [9], -0.344; in assay [10] it was -0.0994; in assay [11], -0.267; in assay [15], 1.2; in [17], -0.297. Also, the composite z-score in assay [18] is -0.305; in [19] it was 0.127; in [20] it was -0.202. For the same compound, the z-score in assay [8] was -3.21 (inactive); in [12], 0.943 (inactive); in assay [13] it was 0.0893 (inactive); in assay [14], 1.82 (inactive); in assay [16] it was 2.89 (inactive).

`CC(C)(C)OC(=O)CC[C@]1(C(=O)NCc2ccccc2)COC(c2ccc(OCCCO)cc2)=N1`: the composite z-score was 0.508 in [1]; 1.3 in assay [2]; -0.0675 in assay [3]; 0.0174 in assay [4]; 0.431 in [5]; 1.79 in assay [6]. Besides, the composite z-score was 1.1 in [7]; 0.613 in [9]; -0.0047 in assay [10]; 0.712 in [11]; 3.14 in assay [15]; 0.0325 in [17]. Moreover, the composite z-score in assay [18] is -0.148; in assay [19], -0.0559; in assay [20] it was -0.058. Besides, the z-score is -2.97 (inactive) in [8]; -1.08 (inactive) in assay [12]; -0.413 (inactive) in assay [13]; -1.64 (inactive) in [14]; 1.93 (inactive) in [16].

Regarding `C#CCN1C(C(=O)OCC)OC[C@H]1c1ccccc1` (stereo not given in full), the composite z-score in assay [1] was -0.551; in [2] it was 2.59; in assay [3] it was -0.128; in assay [4], 0.389; in assay [5], 0.678; in assay [6] it was 0.0354. Also, the composite z-score is -0.143 in assay [7]; -0.0006 in assay [9]; -0.492 in [10]; 0.52 in [11]; 3.77 in [15]; -0.205 in assay [17]. Besides, the composite z-score in assay [18] is 0.671; in [19], 0.804; in [20] it was -0.109. In addition, the z-score was -1.77 (inactive) in assay [8]; -1.51 (inactive) in assay [12]; -2.08 (inactive) in assay [13]; -1.95 (inactive) in [14]; 1.92 (inactive) in [16].

Take `O=C(N1CCCCC1)[C@@]1(Cc2ccccc2)N=C(c2ccc(OCCCO)cc2)O[C@H]1c1ccccc1`: the composite z-score in assay [1] is 0.994; in assay [2], 2; in assay [3], 0.103; in [4] it was 0.235; in assay [5] it was 1.58; in [6] it was 1.05. For the same compound, the composite z-score in assay [7] is 1.02; in assay [9] it was 1.52; in assay [10], -0.146; in assay [11], 1.18; in [15] it was 2.99; in assay [17] it was 0.429. Also, the composite z-score in [18] was determined as 0.368; in assay [19], 0.966; in assay [20], 0.293. The z-score in [8] is -3.21 (inactive); in [12] it was -0.997 (inactive); in assay [13], -2.65 (inactive); in assay [14] it was 4.43 (inactive); in assay [16], 0.668 (inactive).

With `CCOC(=O)C[C@H]1[C@H](OC(=O)c2ccc(-c3ccccc3)cc2)[C@@H](NC(=O)C2CCCCC2)c2cc(OCCCO)ccc2N1C(=O)c1ccc2ccccc2n1`, the composite z-score was 0.0371 in [1]; 0.3 in assay [2]; -0.0788 in [3]; 0.361 in assay [4]; 0.689 in assay [5]; 0.738 in assay [6]. In addition, the composite z-score in assay [7] was 0.741; in [9] it was 0.483; in [10] it was -0.226; in assay [11], 1.12; in assay [15] it was 1.72; in [17], 0.0366. Besides, the composite z-score was 0.0692 in assay [18], 1.1 in assay [19] and -0.0631 in [20]. Further, the z-score in [8] was -0.429 (inactive); in assay [12], -0.778 (inactive); in [13], -1.55 (inactive); in [14], -0.327 (inactive); in assay [16], 2.33 (inactive).
